Screening results (PubChem)
Shown is part of a subset that was picked to be rich in hits.
FBPA Giardia inh = blocks Giardia fructose-bisphosphate aldolase activity; A8B2U2; purified Giardia FBPA; Potency, µM (doses to about 59.6 µM), without a hit: at the top dose activity, negative = inhibition, most hits filed as inhibitors; 290,000 tested, 0.71% active; AID 2451; further: potency means the concentration at half of the fitted maximal effect; on the % scale 0 is the no-effect control and ±100 the full control effect; nearly all actives have a fitted effect of over 55% in size
Target sequence (A8B2U2 whole entry, looked up): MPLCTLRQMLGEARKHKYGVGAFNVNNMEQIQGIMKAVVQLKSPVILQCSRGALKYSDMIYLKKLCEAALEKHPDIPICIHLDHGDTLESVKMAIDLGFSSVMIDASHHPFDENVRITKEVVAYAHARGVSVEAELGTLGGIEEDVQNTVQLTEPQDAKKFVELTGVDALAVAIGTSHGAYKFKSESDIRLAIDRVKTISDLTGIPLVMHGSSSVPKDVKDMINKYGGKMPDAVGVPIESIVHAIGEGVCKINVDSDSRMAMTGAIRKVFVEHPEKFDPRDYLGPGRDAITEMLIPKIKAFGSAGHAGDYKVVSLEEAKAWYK
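40 nM FBPA preincubated 10 min at RT with compound (up to 57.5 uM final), then substrate plus GAPDH/TPI/NAD/arsenate coupling and diaphorase/resazurin added. Fluorescence read after 20 min at RT, 525/598 nm.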
Cycloheximide cs = affects cycloheximide protein synthesis inhibition readout, counter-screen | 300,000 tested, 12% active | max response, % | cell reporter, cycloheximide protein synthesis inhibition counterscreen; in the data active means max response mostly above about 13%, no sharp cut-off; inactive means mostly below about 14%; further: read at 38.3 µM for the half of the compounds with a filed dose; 0% is about no effect
LmPK inhibitor = LmPK (Leishmania mexicana) enzyme inhibition. 290,000 tested, 0.37% active. Q27686. AID 1721. purified LmPK, Kinase-Glo ATP luminescence, 1 h. Potency, µM (titrated, usually from 57.5 µM), for the others: at the top dose activity change, negative = inhibition, usual class: inhibitors; further: potency means the concentration at half of the fitted maximal effect; on the % scale 0 is the no-effect control and ±100 the full control effect
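Kinase-Glo luminescence read after 1 h RT reaction of 0.1 nM LmPK with 0.5 mM PEP and 0.1 mM ADP. Activity scaled between uninhibited and enzyme-free controls.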
Sm TGR block = blocks Schistosoma mansoni thioredoxin glutathione reductase; purified TGR, DTNB reduction, TNB absorbance 405 nm; Potency, µM (highest dose often 114 µM), without a hit: at the top dose activity change, negative = inhibition, actives largely listed as inhibitors; 360,000 tested, 3% active; further: potency means the concentration at half of the fitted maximal effect; on the % scale 0 is the no-effect control and ±100 the full control effect; nearly all actives have a fitted effect of over 60% in size
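First, TGR (20 nM dispensed) and NADPH were mixed with compound. Second, a 15 min room-temperature incubation followed. Third, further NADPH and then DTNB were added to start the reaction. Finally, TNB absorbance was monitored kinetically.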
Tb PYK inh = inhibitors of Trypanosoma brucei pyruvate kinase. Q57TT1. AID 624173. Potency, µM (series often up to 76.8 µM), for the others: top-dose activity, negative = inhibition, hits mostly inhibitors. TbPYK enzyme, Kinase-Glo Plus ATP luminescence, 45 min. 410,000 tested, 0.12% active; further: potency means the concentration at half of the fitted maximal effect; on the % scale 0 is the no-effect control and ±100 the full control effect; nearly all actives have a fitted effect of over 50% in size
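T. brucei PYK with substrate was exposed to pin-transferred compounds across a concentration series, then started with 130 uM ADP (final). After 45 min at room temperature, Kinase-Glo Plus luminescence was read, normalized and curve-fitted.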
Shiga inhibitor = blocks Shiga toxin action in Vero cells | Vero cells, Shiga toxin protein synthesis inhibition reporter | inhibition, % at 38.7 µM | 290,000 tested, 9.2% active | AID 2315; in the data active means inhibition mostly above about 28%, no sharp cut-off; inactive means mostly below about 43%; further: 0% is about no effect
Starred values were filed as active, the others as inactive; [ ] = another dose, or the depositor's remark. Unless noted, the call rests on the fitted dose curve; in most records, active means well fitted curve in the direction sought with a large enough effect; inconclusive means small, poorly fitted or top-dose-only effect, or another doubt; inactive means no such curve, though single readings can be large; an effect the other way counts as inactive or inconclusive.

What do the screens show for `CCC(=O)Nc1cc(C)c(O)c(-c2nc3ncccc3o2)c1`?
Sm TGR block: 9%; Tb PYK inh: 3%

How did Cc1cc(C(F)(F)F)nn1Cc1ccc(C(=O)NCc2ccco2)o1 do in these assays?
FBPA Giardia inh: -2%; Cycloheximide cs: -4; LmPK inhibitor: 0%; Sm TGR block: 11µM*; Tb PYK inh: -9%; Shiga inhibitor: 4

How did CC1(O)CC(C)(C)C(C#N)C(=O)N1 (stereo unspecified) do in these assays?
Tb PYK inh: 10%

How did c1coc(Cn2c(-c3ccco3)nc3ccccc32)c1 do in these assays?
FBPA Giardia inh: -10%; Cycloheximide cs: 17*; LmPK inhibitor: -2%; Sm TGR block: inconclusive; Tb PYK inh: -27%; Shiga inhibitor: 45*

What do the screens show for `CC(C)(C)OC(=O)N1CCC(c2c(C(=O)N3CCC(c4ccccc4)C3)cnn2-c2ccc(Cl)cc2)CC1` (stereo unspecified)?
Sm TGR block: -2%; Tb PYK inh: 5%

What do the screens show for `Clc1ccc(-c2nnc(C3CC3)o2)cc1`?
FBPA Giardia inh: 1%; Cycloheximide cs: 27; LmPK inhibitor: -4%; Sm TGR block: -3%; Tb PYK inh: 0%; Shiga inhibitor: 46

What do the screens show for `CC(C)C1NC(C(=O)O)Cc2c1[nH]c1ccccc21` (stereo unspecified)?
FBPA Giardia inh: inconclusive; Cycloheximide cs: 1; LmPK inhibitor: 4%; Sm TGR block: inconclusive; Tb PYK inh: -7%; Shiga inhibitor: -5

What do the screens show for `CC(C)(C)NC(=O)[C@H]1CC[C@H]2[C@@H]3CC=C4C=C(C(=O)O)CC[C@@]4(C)[C@H]3CC[C@]12C`?
Tb PYK inh: 0%

How did COc1ccc(C(c2nnnn2C2CCCC2)N2CCc3ccccc3C2)cc1OC (stereo unspecified) do in these assays?
FBPA Giardia inh: 0%; Cycloheximide cs: -3; LmPK inhibitor: 0%; Sm TGR block: inconclusive; Tb PYK inh: -5%; Shiga inhibitor: 18

What do the screens show for `Cc1ccc(-c2cc(-c3ccc4c(c3)OCO4)c(C#N)c(N)n2)o1`?
FBPA Giardia inh: inconclusive; Cycloheximide cs: -1; LmPK inhibitor: -11%; Sm TGR block: 10µM*; Tb PYK inh: -21%; Shiga inhibitor: 4

How did O=C1CC(Nc2ccc(N3CCOCC3)cc2)C(=O)N1c1ccccc1F (stereo unspecified) do in these assays?
FBPA Giardia inh: -15%; Cycloheximide cs: 7; LmPK inhibitor: 0%; Sm TGR block: 40µM*; Tb PYK inh: -17%; Shiga inhibitor: 9

What do the screens show for `CCc1ccc(-c2cc(C)no2)cc1S(=O)(=O)Nc1ccc(C)cn1`?
Cycloheximide cs: -8; LmPK inhibitor: -6%; Sm TGR block: -12%; Tb PYK inh: -3%; Shiga inhibitor: -6

How did COc1ccc(Oc2nnnn2-c2ccccc2)cc1 do in these assays?
FBPA Giardia inh: 7%; Cycloheximide cs: 32*; LmPK inhibitor: -4%; Sm TGR block: 0%; Tb PYK inh: -6%; Shiga inhibitor: 31*

How did CS(=O)(=O)N1CCC2(CCN(Cc3nccs3)CC2)CC1 do in these assays?
FBPA Giardia inh: 2%; Tb PYK inh: 0%

Results for O=C(CNC(=O)c1cc(Cl)cc([N+](=O)[O-])c1)OCC(=O)N1CCCCC1 ?
Sm TGR block: 3%; Tb PYK inh: -3%

How did CCOC(=O)c1c(C)[nH]c2cc(Br)c(OC)cc12 do in these assays?
FBPA Giardia inh: -4%[12.9 µM]; Cycloheximide cs: 18*; LmPK inhibitor: 0%; Sm TGR block: 12%; Tb PYK inh: 0%; Shiga inhibitor: 1

What do the screens show for `O=C(CN1C(=O)S/C(=C\c2ccc(O)cc2)C1=O)c1ccccc1`?
FBPA Giardia inh: -1%; Cycloheximide cs: 36*; LmPK inhibitor: 0%; Sm TGR block: 9%; Tb PYK inh: 8%; Shiga inhibitor: 20*

What do the screens show for `Fc1cccc(Cl)c1Cc1noc(/C=C/c2ccccc2)n1`?
FBPA Giardia inh: 1%; Cycloheximide cs: 21*; LmPK inhibitor: 3%; Sm TGR block: 5%; Tb PYK inh: -3%; Shiga inhibitor: 148

Results for COc1ccc(-c2ccoc2)cc1C1C2C=CCC(C)C2C(=O)N1Cc1ccccc1 (stereo unspecified) ?
FBPA Giardia inh: -2%; Cycloheximide cs: 6; Shiga inhibitor: -2

Results for Cc1ccc(C)c(Cn2c(=O)n(CCCCC(=O)NCc3ccccc3Cl)c(=O)c3ccccc32)c1 ?
Sm TGR block: 3%; Tb PYK inh: -13%

Results for CCc1ccc(-n2nc(CO)c(C(=O)NCc3cccnc3)n2)cc1 ?
Sm TGR block: 5%; Tb PYK inh: 7%

What do the screens show for `Cc1[nH]c2ccccc2c1C(c1ccncc1)N1CCN(c2ccccn2)CC1` (stereo unspecified)?
FBPA Giardia inh: 0%; Cycloheximide cs: -2; LmPK inhibitor: 2%; Sm TGR block: 1µM*; Tb PYK inh: 15%; Shiga inhibitor: 28

What do the screens show for `COc1ccc(C)cc1NC(=S)N1CCN(c2ccccn2)CC1`?
FBPA Giardia inh: -14%; Cycloheximide cs: 35*; LmPK inhibitor: -1%; Sm TGR block: 0%; Tb PYK inh: 8%; Shiga inhibitor: 62*

How did CCn1c(=O)oc2cc(NC(=O)CCl)ccc21 do in these assays?
FBPA Giardia inh: -9%; Cycloheximide cs: 4; LmPK inhibitor: 7%; Sm TGR block: 40µM*; Tb PYK inh: -1%; Shiga inhibitor: 2

Results for CCCCC(=O)Nc1cccc(NC(=O)C(C)C)c1 ?
FBPA Giardia inh: -2%; Cycloheximide cs: -3; LmPK inhibitor: 6%; Sm TGR block: -1%; Tb PYK inh: 0%; Shiga inhibitor: -9

Results for CN(C(=O)CSc1nc2ccc(NC(=O)c3cccc(F)c3)cc2s1)c1ccccc1 ?
Sm TGR block: 1%; Tb PYK inh: 0%

Results for COc1ccc(-c2cc(C(=O)N3CCN(c4ccccc4)CC3)no2)cc1 ?
FBPA Giardia inh: 5%; Cycloheximide cs: 37*; LmPK inhibitor: -1%; Sm TGR block: -13%; Tb PYK inh: 1%; Shiga inhibitor: 93*

What do the screens show for `O=[N+]([O-])c1cccnc1N1CCCNCC1`?
FBPA Giardia inh: 3%; Cycloheximide cs: 7; LmPK inhibitor: -11%; Sm TGR block: 50µM*; Tb PYK inh: -13%; Shiga inhibitor: 5

How did O=C1NC(Cc2ccc(O)cc2)c2nc3cc(F)c(F)cc3c(=O)n2-c2ncccc21 (stereo unspecified) do in these assays?
Tb PYK inh: 6%
